Assay outcomes (PubChem)
Most compounds without a hit are left out; they make up all but 8.7% or so of the library.
VACV mCherry inh: qHTS for Stage-Specific Inhibitors of Vaccinia Orthopoxvirus: mCherry Reporter Primary qHTS; Vaccinia virus mCherry reporter infection, fluorescence; 310,000 tested, 0.63% active; AID 720579, 2013; Potency, µM (titrated, usually from 36.5 µM), usual class: inhibitors; calls by dose curve; tested in A549 cells; further: nearly all actives have a fitted effect of over 35% in size
Pf growth 48h: Primary qHTS for delayed death inhibitors of the malarial parasite plastid, 48 hour incubation; P. falciparum luciferase growth in erythrocytes, 48 h; Potency, µM (top dose mostly 28.7 µM), usual class: inhibitors; 310,000 tested, 5.9% active
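Cell-based growth assay: transgenic P. falciparum expressing firefly luciferase, cultured in red cells within RPMI 1640 containing 0.5% w/v Albumax, 24 mM bicarbonate and gentamycin. A drop in luciferase activity indicates inhibition.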
VACV Venus inh: qHTS for Stage-Specific Inhibitors of Vaccinia Orthopoxvirus: Venus Reporter Primary qHTS; Vaccinia virus Venus reporter expression, fluorescence; Potency, µM (highest dose often 36.5 µM), most hits filed as inhibitors; 330,000 tested, 0.46% active; AID 720580, 2013; calls by dose curve; tested in A549 cells; further: nearly all actives have a fitted effect of over 30% in size
Pf growth 96h: Primary qHTS for delayed death inhibitors of the malarial parasite plastid, 96 hour incubation; P. falciparum luciferase reporter growth, 96 h; Potency, µM (titrated, usually from 28.7 µM), actives largely listed as inhibitors; 320,000 tested, 6.9% active; AID 504834, 2011
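P. falciparum expressing integrated firefly luciferase grown in erythrocytes (2% hematocrit, 0.05% parasitemia final) with compounds for 96 hours at 37 C, 5% CO2. Growth inhibition read as loss of luminescence after adding luciferase detection reagent.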
AMA1 RON2 block: qHTS for Inhibitors of AMA1-RON; Towards Development of Antimalarial Drug Lead: Primary Screen; Potency, µM (doses to about 58.2 µM), most hits filed as inhibitors; AlphaScreen AMA1-biotinylated RON2 peptide binding; 360,000 tested, 0.2% active; further: nearly all actives have a fitted effect of over 45% in size
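AMA1 (3D7) with his tag at 25 nM final met compounds first, then biotinylated RON2 peptide at 25 nM; detection used donor plus acceptor beads, 10 µg/mL apiece, read by AlphaScreen after 30 min at room temperature.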
Numbers stand for hits; – = inactive; ? = inconclusive; · = not tested or not shown. Unless noted, the call rests on the fitted dose curve; in most records, active means well fitted curve in the direction sought with a large enough effect; inconclusive means small, poorly fitted or top-dose-only effect, or another doubt; inactive means no such curve, though single readings can be large; an effect the other way counts as inactive or inconclusive.

SMILES	VACV mCherry inh	Pf growth 48h	VACV Venus inh	Pf growth 96h	AMA1 RON2 block
COc1ccc2[nH]c3c(N4CCc5ccccc5C4)ncnc3c2c1	?	?	14.1µM	?	–
COc1ccc(C2=C(C)C(=O)N(Cc3ccc(C(=O)Nc4cc(C)ccc4C)cc3)S2(=O)=O)cc1	–	·	–	·	·
Cc1noc(C)c1C(=O)Nc1cccc(S(=O)(=O)N2CCCCC2)c1	·	–	·	8.28µM	–
CS(=O)(=O)c1ccc(C(=O)Nc2cccc(-c3nc4ccccc4[nH]3)c2)cc1	·	?	·	?	–
CCC(C)(C)NC(=O)CN(C(=O)CCC(=O)Nc1nccs1)c1cccc(C)c1C	–	13µM	–	–	–
COc1ccc(OCC(=O)N2CCN(c3nnc(-c4ccccc4)c4ccccc34)CC2)cc1	·	?	·	1.9µM	–
CN(C)c1cccc(C(=O)N(C)C2CCCN(Cc3ccccc3F)C2)c1 (stereo not given)	·	?	·	4.1µM	–
C#CCOCCOCCOCCNc1nc(N2CCN(C(=O)CCCCCCCCCCNC(=O)[C@H](CCCCN)n3cc(CCO)nn3)CC2)nc(N2CCN(C(=O)CCCCCCCCCCNC(=O)[C@H](CCCCN)n3cc(CCCC(=O)O)nn3)CC2)n1	–	?	–	?	?
CCc1cccc(NC(=O)Cn2c(=O)n(-c3cccc(Cl)c3)c(=O)c3c2c2cc(C)ccc2n3C)c1	–	·	–	·	·
CCC1CN(Cc2cn[nH]c2-c2ccc(F)cc2)Cc2cc(OC)ccc2O1 (stereo not given)	–	·	–	·	·
Cc1cccc(-n2ccnc2SCC(=O)c2c(N)n(C3CC3)c(=O)[nH]c2=O)c1C	·	–	·	?	–
CCN(CC(=O)NCc1ccc(Cl)cc1)C(=O)CNS(=O)(=O)c1ccc(NC(C)=O)cc1	–	12µM	–	?	–
CCc1c(C)nc(Nc2nc(C)c3ccc(OC)cc3n2)[nH]c1=O	?	·	?	7.38µM	–
CC(=O)Nc1sc(-c2ccccc2)nc1-c1ccccc1	–	–	–	4.7µM	?
CCN(CC)S(=O)(=O)c1cccc(NC(=O)c2cccc(S(=O)(=O)N3CCCC3)c2)c1	–	9.28µM	–	11.7µM	–
CC1(C)O[C@@H]2C[C@H]3[C@@H]4CCC5=CC(=O)CC[C@]5(C)[C@@]4(F)[C@@H](O)C[C@]3(C)[C@]2(C(=O)CCl)O1	–	2.62µM	–	3.29µM	–
Cc1ccc(NC(=O)c2cc(S(=O)(=O)N(C)C)ccc2N2CCCC2)cc1S(=O)(=O)N(C)C	–	?	–	10.4µM	–
COc1cc(Cl)c(C)cc1NC(=O)c1nn(C)c2c1CSc1ccccc1-2	–	·	–	·	·
COc1ccc(/C=C/c2nc3ccccc3c(=O)n2-c2cccc(C(F)(F)F)c2)cc1	–	·	–	·	·
Cc1cc2ncn(C(=O)N3CCCCCC3)c2cc1C	–	–	–	7.38µM	–
Cc1cc(C)nc(N/C(=N\S(=O)(=O)Cc2ccccc2)Nc2cccc(Cl)c2C)n1	·	–	·	–	–
Cc1ccc(C(=O)OCc2cn(-c3ccccc3)nn2)cc1	–	13µM	–	?	–
COC(=O)N/N=C(\C)c1ccc(Br)cc1	·	·	–	–	–
CCCN1C(=O)/C(=C/c2c(NCCCOC(C)C)nc3c(C)cccn3c2=O)SC1=S	–	?	–	–	–
CSc1ccc(-c2c(C#N)c(N)nc3c2CCCC3)cc1	·	–	·	2.6µM	–
SMILES	VACV mCherry inh	Pf growth 48h	VACV Venus inh	Pf growth 96h	AMA1 RON2 block
COc1cccc(-n2c(-c3ccco3)nc3c(cnn3-c3ccc(C)cc3)c2=O)c1	–	·	–	·	·
COc1ccc(-c2cc(=O)oc3c(C)c(OCC(=O)NCC4CCC(C(=O)O)CC4)ccc23)cc1 (stereo not given)	–	–	–	13µM	–
CCOc1ccc(NC(=O)c2cn3c4c(ccc(Cl)c4c2=O)OC(C)C3)cc1 (stereo not given)	–	·	–	·	·
CC(=O)N1C=CN(C(C)=O)C(c2cn(C)c3ccccc23)C1c1cn(C)c2ccccc12 (stereo not given)	·	3.29µM	–	–	–
Cc1ccc(C(=O)N2c3ccccc3N(Cc3ccccc3)C(=O)C2(C)C)cc1	–	12µM	–	7.4µM	–
CCOc1ccc(-c2csc(/C(C#N)=C\c3ccc(O)c([N+](=O)[O-])c3)n2)cc1	–	?	–	5.2µM	–
O=C(C1CC1)N1CCN(c2nc3ccc(F)cc3s2)CC1	–	·	–	·	·
Cc1ccc2cc(CCNC(=O)c3cc4ccccc4o3)c(=O)[nH]c2c1C	–	?	–	?	–
CCCCOc1c(Cl)cc(C(=O)N2CCN(CC(=O)N3CCCC3)CC2)cc1OCC	?	12µM	?	?	–
COC(=O)C1=C(C)N(Cc2ccccc2)C(=NCc2cc(OC)c(OC)c(OC)c2)N[C@H]1c1ccccc1	–	?	–	?	–
CCC1CN(CC(=O)NCc2cccc(Br)c2)c2ccccc2S1 (stereo not given)	–	·	–	·	·
COC(=O)C1=C(C)N(Cc2ccccc2)C(=NCc2cc(OC)c(OC)c(OC)c2)N[C@H]1CCc1ccccc1	–	13.1µM	–	?	–
COc1cc(Br)c(CC(=O)NO)cc1OC	–	·	–	·	·
CC1=C(C(=O)Nc2ccccc2)C(c2ccc(Br)cc2)n2nc(CCCO)nc2N1 (stereo not given)	–	·	–	·	·
O=C(Nc1ccc(Nc2ccccc2)cc1)C1CC1	–	?	–	–	–
CC(C)CN(CCNC(=O)CN1C(=O)COc2ccc(S(=O)(=O)N3CCC(C)CC3)cc21)CC(C)C	–	?	–	11.7µM	–
CC(C)NC(=S)N/N=C1\CCCCC1C1CCCCC1 (stereo not given)	·	·	·	3.3µM	–
Cc1cc2nc(-c3ccc(SCc4ccc(C#N)cc4)nc3)[nH]c2cc1C	–	?	–	7.38µM	–
Fc1ccc(-n2ncc3c(N4CCN(Cc5ccccc5)CC4)ncnc32)cc1	–	·	–	·	·
C[n+]1ccc(-c2ccccc2)c2ccccc21	–	1µM	–	?	–
CC(=O)NC(c1ccccc1)c1cc(Cl)c2cccnc2c1O (stereo not given)	?	0.83µM	?	?	–
CC(C)C(NC(=O)Cc1ccccc1[N+](=O)[O-])C(C)C	–	–	–	12µM	–
COC(=O)CCC(=O)OC1(C)C(=O)C=C2C=C(C3CC3)N(CC3CC3)C=C2C1=O (stereo not given)	–	10.4µM	–	4.15µM	–
CC(C)CC(=O)NCC(c1ccc2c(c1)OCO2)N1CCN(c2ccccc2)CC1 (stereo not given)	–	·	–	·	·
Cc1cc(NC(=O)CSc2nc3c([nH]c4ccccc43)c(=O)n2-c2cccc(Cl)c2)no1	–	·	–	·	·
SMILES	VACV mCherry inh	Pf growth 48h	VACV Venus inh	Pf growth 96h	AMA1 RON2 block
CCOc1ccc(-n2c(-c3ccccc3)c[n+]3c2CCC3)cc1	–	?	–	?	–
CCCCCCN(C(=O)CCCN1C(=O)NC(c2ccc([N+](=O)[O-])cc2)C(C(=O)OCc2ccccc2)=C1C)C(C)C(=O)NCCCC (stereo not given)	?	·	?	·	–
Cc1cccc(S(=O)(=O)N2CCN(Cc3ccc4c(c3)OCO4)CC2)c1	–	–	–	0.74µM	–
Cn1c(SCC(=O)c2ccccc2)nnc1-c1ccco1	–	–	–	15µM	–
O=C(O)/C=C/C(=O)c1ccc(O)cc1	–	?	–	0.928µM	–
Cc1cc(Nc2nc3ccccc3nc2Cl)n(-c2ccc([N+](=O)[O-])cc2)n1	?	·	?	1µM	–
COc1cccc(N2CC(O)=C(c3nc4ccccc4c(=O)[nH]3)C2=N)c1	?	?	2.8µM	?	–
O=C(CSc1nc2ccccc2c(=O)n1-c1ccc(F)cc1F)Nc1ccc2c(c1)CCC2	·	9.3µM	·	?	–
CC(=O)Nc1ccc(NC(=O)c2oc3ccc4c(c3c2C)C(=O)CC(C)(C)O4)cc1	–	·	–	·	·
